Assays:
Test in all cases: growth inhibition (% activity, log2 RLU normalised to DMSO / staurosporine); higher = more growth inhibition
Conditions in all cases: 33 µM
DIPGX29 = system: DIPGX29 (H3.3 K27M diffuse intrinsic pontine glioma line)
Summary of the method: (§1)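 For each approved drug, the growth-inhibition value is the replicate median of per-plate normalised CellTiter-Glo data. Luminescence was log2-transformed and expressed as % activity between solvent and positive control wells. Drugs were applied in triplicate at a single final concentration of about 33 μM for 7 days at 37 °C, 5% CO2 to pHGG cell lines and H9-derived neural stem cells.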

DIPGX37 = system: DIPGX37 (H3.3 K27M diffuse intrinsic pontine glioma line)
Summary of the method: as §1

DIPGX7 = system: DIPGX7 (H3.3 K27M diffuse intrinsic pontine glioma line)
Summary of the method: as §1

DIPGX9 = system: DIPGX9 (diffuse intrinsic pontine glioma line)
Summary of the method: as §1

HGGX39 = system: HGGX39 (paediatric high-grade glioma line)
Summary of the method: as §1

HGGX6 = system: HGGX6 (H3.3 G34R paediatric high-grade glioma line)
Summary of the method: as §1

HNSC = system: HNSC
Summary of the method: as §1

SUDIPGIV = system: SUDIPGIV (diffuse intrinsic pontine glioma line)
Summary of the method: as §1

SUDIPGVI = system: SUDIPGVI (diffuse intrinsic pontine glioma line)
Summary of the method: as §1

SUDIPGXIII = system: SUDIPGXIII (diffuse intrinsic pontine glioma line)
Summary of the method: as §1

SMILES	growth inhibition (DIPGX29) [%]	growth inhibition (DIPGX37) [%]	growth inhibition (DIPGX7) [%]	growth inhibition (DIPGX9) [%]	growth inhibition (HGGX39) [%]	growth inhibition (HGGX6) [%]	growth inhibition (HNSC) [%]	growth inhibition (SUDIPGIV) [%]	growth inhibition (SUDIPGVI) [%]	growth inhibition (SUDIPGXIII) [%]
COc1c(C)c2c(c(O)c1C/C=C(\C)CCC(=O)OCCN1CCOCC1)C(=O)OC2	17.5	14.5	10.6	15.1	17.2	15.1	65.5	8.44	8.42	7.66
COC(=O)CCc1ccc(OCC(O)CNC(C)C)cc1 (stereo not given)	0.107	1.63	0.0919	0.526	0.823	1.03	-0.617	-1.21	1.48	0.0941
NCCc1c[nH]cn1	-0.622	0.871	-1.55	0.0733	1.84	3.55	-2.23	0.269	-0.51	22.9
C[C@@H](NCCCc1cccc(C(F)(F)F)c1)c1cccc2ccccc12	8.61	3.26	6.24	5.87	5.43	18.9	49.7	4.23	-0.119	0.33
CN1CCC(=C2c3ccccc3C=Cc3ccccc32)CC1	1.58	-0.405	-0.277	2.34	7.18	-0.0199	1.09	3.58	1.48	1.93
Nc1ncn(C2OC(CO)C(O)C2O)c(=O)n1 (stereo not given)	3.4	-0.711	5.91	7.54	4.31	1.61	55.5	16.7	0.0997	-1.9
COc1ccccc1OCC(O)CO (stereo not given)	-3.06	-1.42	-2.23	-0.66	-1.85	-0.626	-6.5	-1.52	-1.52	1.23
NC(CO)C(=O)NNCc1ccc(O)c(O)c1O (stereo not given)	-0.675	0.574	-0.561	-0.46	-0.00682	2.73	-2.22	-0.604	0.203	-7.46
CCOC(=O)[C@H](CCc1ccccc1)N[C@@H](C)C(=O)N1Cc2ccccc2C[C@H]1C(=O)O	1.41	1.99	3.28	3.18	5.5	3.4	5.54	3.99	0.712	0.247
O=C1CCc2cc(OCCCCc3nnnn3C3CCCCC3)ccc2N1	3.36	2.01	4.29	2.35	7.05	2.3	4.38	3.38	3.43	1.12
CNC(CC(C)C)C(=O)NC1C(=O)NC(CC(N)=O)C(=O)NC2C(=O)NC3C(=O)NC(C(=O)NC(C(=O)O)c4cc(O)cc(O)c4-c4cc3ccc4O)C(O)c3ccc(c(Cl)c3)Oc3cc2cc(c3OC2OC(CO)C(O)C(O)C2OC2CC(C)(N)C(O)C(C)O2)Oc2ccc(cc2Cl)C1O (stereo not given)	-1.35	-1.91	-1.76	-1.16	-1.53	-2.38	-0.899	-0.924	-4.84	-0.803
CC(=O)SCC(Cc1ccccc1)C(=O)NCC(=O)OCc1ccccc1 (stereo not given)	1.1	2.25	1.03	1.31	1.49	1.32	-1.4	-1.43	-1.57	-0.948
NC[C@H]1O[C@H](O[C@H]2[C@H](O)[C@@H](O[C@H]3O[C@H](CO)[C@@H](O)[C@H](N)[C@H]3O)[C@H](N)C[C@@H]2N)[C@H](N)C[C@@H]1O	-1.1	-0.159	-0.415	-0.0629	-1.03	1.31	-1.87	-0.0713	-0.514	-17.5
CC(C)(C)CC(C)(C)c1ccc(OCCOCC[N+](C)(C)Cc2ccccc2)cc1	65.1	71.8	69	43.5	64.3	43.9	82.7	47.1	64.5	73.4
CC(C)(O)c1ccccc1CC[C@@H](SCC1(CC(=O)O)CC1)c1cccc(/C=C/c2ccc3ccc(Cl)cc3n2)c1	-0.862	0.461	-2.4	-1.33	-0.172	-2.63	-3.15	-1.21	-0.324	-15.7
N#C[C@@H]1CCCN1C(=O)CNC12CC3CC(CC(O)(C3)C1)C2	-0.11	-0.458	-0.508	-1	0.579	-2.32	14.2	0.0993	-3.27	-3.49
O=C1O[C@H]([C@@H](O)CO)C(O)=C1O	-0.099	2.39	0.0255	-1.21	1.99	-2.25	2.06	0.144	-0.209	-0.259
CC(S)C(=O)NCC(=O)O (stereo not given)	0.154	-1.2	-0.0217	1.07	2.86	0.336	0.528	-0.0269	-0.507	-0.969
COC(=O)[C@H](c1ccccc1Cl)N1CCc2sccc2C1	-1.33	-0.314	-0.551	-0.762	-0.681	-0.144	-2.08	-1.84	0.653	1.29
Oc1ccc(OC2CCCCO2)cc1 (stereo not given)	-0.0269	0.922	1.6	1.43	2.89	2.46	-1.26	0.845	0.118	0.895
NC(CO)(CO)CO	0.378	1.73	0.549	1.18	1.76	0.412	0.671	1.48	2.52	0.677
